Bioassay records: PubChem BioAssay, The Scripps Research Institute Molecular Screening Center
In the library only some 2.4% were active in any assay of this set; here they are far more common.
CHRM1 antagonist – blocks human M1 muscarinic receptor. P11229. CHO-K1 hM1, Fluo-8 calcium fluorescence, ACh EC80 antagonist. inhibition, % at 3 µM. 360,000 compounds, 1.3% hits. AID 588852;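 active = percent inhibition above its own plate's cutoff, namely the mean of that plate's compound wells plus 3 SD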;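 note: peak over basal fluorescence ratio during 140 s after agonist addition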
Target sequence (P11229 whole entry, looked up): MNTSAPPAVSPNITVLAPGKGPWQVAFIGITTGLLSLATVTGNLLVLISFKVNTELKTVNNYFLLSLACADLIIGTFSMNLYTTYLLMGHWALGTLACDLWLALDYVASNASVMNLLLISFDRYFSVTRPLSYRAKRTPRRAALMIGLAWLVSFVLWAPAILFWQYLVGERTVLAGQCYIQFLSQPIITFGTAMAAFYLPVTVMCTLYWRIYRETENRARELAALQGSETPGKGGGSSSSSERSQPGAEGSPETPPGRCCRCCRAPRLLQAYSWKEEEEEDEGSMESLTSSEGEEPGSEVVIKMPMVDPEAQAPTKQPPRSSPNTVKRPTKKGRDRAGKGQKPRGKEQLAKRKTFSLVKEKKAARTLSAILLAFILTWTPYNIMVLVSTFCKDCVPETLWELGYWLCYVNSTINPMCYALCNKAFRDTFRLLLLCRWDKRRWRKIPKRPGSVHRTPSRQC
CHRM1 agonist – agonists of human M1 muscarinic receptor; CHO-K1 hM1, Fluo-8 calcium fluorescence, agonist mode; 0% DMSO, 100% acetylcholine EC100; activation, % at 3 µM; 360,000 compounds, 0.33% hits; AID 588814;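 active = activation above the run's mean compound activation plus 3 SD, cut at about 16% in these data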;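 note: peak over basal fluorescence ratio within a 140 s kinetic read after compound addition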
CHRM1 PAM – positive allosteric modulators of human M1 muscarinic receptor. P11229. AID 588819. 360,000 compounds, 0.088% hits. CHO-K1 hM1, Fluo-8 calcium fluorescence, ACh EC20; 0% = ACh EC20, 100% = maximal ACh. activation, % at 3 µM; in the data active = activation above about 19%, passing the limit was not always enough
CHO-K1 Ca antag – counter-screen for M1 antagonists: effect in parental CHO-K1 cells. ATP-induced calcium, Fluo-8 fluorescence. 360,000 compounds, 0.6% hits. inhibition, % at 3 µM. AID 602250;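 active = inhibition above a per-plate cutoff, the plate's mean sample inhibition plus 3 SD, cut at about 24% in these data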
CHO-K1 Ca ag – M1 agonist counterscreen hit in parental CHO-K1 cells; Fluo-8 calcium fluorescence; scaled to maximal ATP response, vehicle zero; activation, % at 3 µM; 360,000 compounds, 0.48% hits; AID 602248; in the data active = activation above about 15%;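 note: untransfected CHO-K1 host cells lacking M1 receptor as counterscreen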
M1 PAM parental – nonselective activator or artifact in parental CHO-K1 calcium assay; ATP EC20, Fluo-8 calcium fluorescence; 0% at ATP EC20, 100% at ATP max; activation, % at 3 µM; 360,000 compounds, 0.02% hits; AID 602247;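 active = activation above the run cutoff, the mean activation of all test compounds plus 3 SD, cut at about 40% in these data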;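 note: peak over basal fluorescence ratio in a 140 s read after ATP addition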
Of the large screens only hits and unclear results are named; the others gave an inactive call.

Cc1onc(-c2c(Cl)cccc2Cl)c1C(=O)Nc1ccc(Cl)cn1	none
COc1ccc(NC(=O)CSc2nccn2Cc2ccco2)c(OC)c1	none
Cc1cc(C(=O)COc2ccc(C#N)cc2)c(C)n1-c1ccc2c(c1)OCO2	CHO-K1 Ca antag 32
Cc1cc(C(=O)COC(=O)C2=COCCO2)c(C)n1-c1ccc2c(c1)OCO2	none
N/C(=N\NC(=O)c1cccc(F)c1)c1cc2ccccc2oc1=O	none
CC(C)(C)OC(=O)NCc1ccc(CNC(=O)c2nc[nH]c2C(=O)NCc2ccc(CNC(=O)OC(C)(C)C)cc2)cc1	CHO-K1 Ca antag 29
Cc1cc(C)c(NC(=O)c2ccc3c(c2)C(=O)N(Cc2cccnc2)C3=O)c(C)c1	none
COC(=O)c1sccc1NC(=O)Nc1ccc(Cl)c(Cl)c1	CHO-K1 Ca antag 29
O=C(Nc1cccc(S(=O)(=O)N2CCOCC2)c1)c1cc(S(=O)(=O)N2CCOCC2)c(Cl)cc1Cl	CHRM1 antagonist 36
CCN(c1ccccc1)S(=O)(=O)c1ccc(C(=O)NC2CCN(Cc3ccccc3)CC2)cc1	CHRM1 antagonist 66
CC(C)[C@H](CN1CCC[C@H]1CN1C(N)=NC[C@@H]1Cc1ccccc1)N1C[C@@H](Cc2ccccc2)N(CCc2ccc(Cl)c(Cl)c2)C1=N	none
CC[C@@]1(C(=O)OC)N[C@H](CN(C)C(=O)c2ccc(C(C)(C)C)cc2)[C@@H]2C(=O)N(Cc3ccccc3)C(=O)[C@@H]21	none
CCOC(=O)c1sc(NC(=O)CN2C(=O)NC3(CCCCCCC3)C2=O)c(C(=O)OCC)c1C	none
O=C1CN(C(=O)CNCc2ccc(Cl)cc2)c2ccccc2N1	none
CS(=O)(=O)N1CCCC(C(=O)Nc2ccccc2F)C1 (configuration not stated)	none
Cc1nc2nc(SCC(=O)NCCCN3CCCCCC3)nn2c(C)c1Cc1ccccc1Cl	CHRM1 antagonist 100
O=S(=O)(c1ccc(F)c(F)c1)N1CCN(c2ncccn2)CC1	none
COc1ccc(Nc2nc(N)nc(CSC(=S)N3CCCCC3C)n2)cc1 (configuration not stated)	CHO-K1 Ca ag 22
O=S1(=O)CC=C(CSc2nc3ccccc3[nH]2)C1	CHRM1 antagonist 26
CCC(C)C(=O)Nc1nc(C)c(-c2csc(Nc3ccccc3OC)n2)s1 (configuration not stated)	none
Nc1nccnc1C(=O)N/N=C/c1ccco1	none
O=C(Nc1ccn(CCCNCc2ccccn2)c(=O)n1)OCc1ccccc1	none
OCC#CCSc1nnc(-c2ccncc2)o1	CHO-K1 Ca antag 37.4
CCCNC(=O)Cn1c(=O)/c(=C\c2ccc(-c3ccc([N+](=O)[O-])cc3)o2)s/c1=C\C(=O)C(C)(C)C	CHRM1 antagonist 37, CHRM1 agonist 22, CHO-K1 Ca ag 23
S=C(NCc1cccs1)Nc1cccc(Cl)c1	none
O=C(CCCC(=O)NNC(=O)Nc1ccccc1)NNC(=O)Nc1ccccc1	CHO-K1 Ca antag 28.4
C[N+]1(CC#CC(O)(c2ccccc2)c2ccccc2)CCCC1	CHRM1 antagonist 100
CCOc1ccc(NC(=S)NC(=O)/C=C/c2ccc(Br)cc2)c([N+](=O)[O-])c1	CHRM1 antagonist 37
CCN1CCN(c2ccc(S(=O)(=O)N3CCCCC3)cc2NC(=O)Cc2ccccc2)CC1	none
Cc1[nH]n(-c2ccccc2)c(=O)c1C(c1cccc([N+](=O)[O-])c1O)c1c(C)[nH]n(-c2ccccc2)c1=O	CHO-K1 Ca ag 15
CC(/C=N/n1c(-c2n[nH]c3c2CCC3)n[nH]c1=S)=C\c1ccco1	CHRM1 antagonist 67.1
O=C(O)CSc1ccc2ccccc2n1	none
CCn1ccnc1CN(C)C(=O)CCc1nnc(CCCc2ccccc2)o1	CHO-K1 Ca antag 24
CCn1c(SCC(=O)Nc2ccc3[nH]c(=O)[nH]c3c2)nc2ccccc21	CHRM1 antagonist 49.5
O=C(c1cc(COc2ccc3ncccc3c2)on1)N1CCCCCC1	none
CN1C[C@@H]2C(c3ccc(Cl)nc3)C3(c4ccccc4)CC2(C3)[C@H]1c1ccccc1 (some centres not stated)	CHRM1 antagonist 84
CCN(CC)CCNC(=O)c1ccc(NC(=O)COc2ccc3c(c2)CCC3)cc1	CHRM1 antagonist 45
C=CCc1cc(Cl)ccc1OCCNCCCOC	none
Cc1cc(C)cc(NC(=S)N2CCN(C(=O)c3ccco3)CC2)c1	CHO-K1 Ca antag 25
COc1ccccc1NC(=O)C1CCCCN1S(=O)(=O)c1ccc(F)cc1 (configuration not stated)	none
Cc1ccc2cc(C(c3nnnn3Cc3ccccc3)N3CCN(c4ccccc4)CC3)c(=O)[nH]c2c1 (configuration not stated)	none
CCCCC1(CC)C(=O)NC(=O)NC1=Nc1ccc(OC)cc1 (configuration not stated)	none
O=C(NC(=S)Nc1ncc(Br)cc1Br)c1cncc(Br)c1	none
Fc1c(F)c(F)c(CSc2nc3ccccc3[nH]2)c(F)c1F	none
Cc1nccn1CCc1n[nH]c(=S)n1Cc1ccccc1	CHRM1 antagonist 60
Cc1nc(NC(=O)COC(=O)CCc2ccccc2)c(Cl)cc1Cl	CHRM1 PAM 25.0
COc1cc(OC)cc(C(=O)NCCNC(=O)c2ccccc2)c1	none
Cc1ccc(Nc2nc(N)nc(CN3CCN(c4ccccc4F)CC3)n2)cc1	none
C=C(C)[C@@H]1CC=C(CN2CCN(Cc3ccccc3)CC2)CC1	CHRM1 antagonist 38
Nc1nc(CN2CCCCCC2)nc(Nc2ccccc2)n1	none
Cc1csc2c(N3CCN(C(=S)Nc4ccc(F)cc4F)CC3)ncnc12	CHRM1 agonist 23, CHO-K1 Ca ag 23
Cc1occc(=O)c1OCc1c(F)cccc1Cl	CHO-K1 Ca ag 16
CCOC(=O)C1CCCN(CC(=O)Nc2c(F)c(F)c(F)c(F)c2F)C1 (configuration not stated)	none
N=c1c(C(=O)NCc2ccco2)cc2c(=O)n3ccccc3nc2n1Cc1ccccc1	none
CCCCN(C)c1c(C)nc2ccc(C(=O)NCCOc3ccc(OC)cc3)cn12	CHRM1 antagonist 39, CHO-K1 Ca antag 30
COCC(=O)N1CCC(c2nc3ccccc3[nH]2)CC1	CHRM1 agonist 20
S=C(NCc1cccs1)Nc1cc(Cl)cc(Cl)c1	CHRM1 antagonist 43
c1ccc(C2C3=C(Nc4ncnn42)c2ccccc2CCC3)cc1 (configuration not stated)	none
Cc1ccccc1Sc1ccc(N)cn1	CHRM1 antagonist 59
CC[C@@]12C(=O)N(c3cccc(Br)c3)C(=O)N1[C@H](c1cccc(C)c1)[C@@H]1C(=O)N(Cc3ccccc3)C(=O)[C@@H]12	none
O=C(Nc1cccc(-c2nc3ccccc3[nH]2)c1)c1cccc(NC(=O)c2ccco2)c1	CHRM1 antagonist 37
O=C(CCOc1ccccc1)Nc1cccc(S(=O)(=O)Nc2ccccc2Cl)c1	none
CN(C)c1ccc(-c2csc(C(O)c3ccc(F)c(F)c3)n2)cc1 (configuration not stated)	CHRM1 antagonist 42, CHRM1 agonist 42, CHO-K1 Ca antag 24, CHO-K1 Ca ag 35
Cc1cccc(C)c1NC(=O)C1CCCN(CCCc2ccccc2)C1 (configuration not stated)	CHRM1 antagonist 97
